# The supplement of paper PMC7724964
# T1: PDCD6IP 3-392 BRO1 (domain begin residue: 3, domain end residue: 392), Q8WUM4
# T1 chain: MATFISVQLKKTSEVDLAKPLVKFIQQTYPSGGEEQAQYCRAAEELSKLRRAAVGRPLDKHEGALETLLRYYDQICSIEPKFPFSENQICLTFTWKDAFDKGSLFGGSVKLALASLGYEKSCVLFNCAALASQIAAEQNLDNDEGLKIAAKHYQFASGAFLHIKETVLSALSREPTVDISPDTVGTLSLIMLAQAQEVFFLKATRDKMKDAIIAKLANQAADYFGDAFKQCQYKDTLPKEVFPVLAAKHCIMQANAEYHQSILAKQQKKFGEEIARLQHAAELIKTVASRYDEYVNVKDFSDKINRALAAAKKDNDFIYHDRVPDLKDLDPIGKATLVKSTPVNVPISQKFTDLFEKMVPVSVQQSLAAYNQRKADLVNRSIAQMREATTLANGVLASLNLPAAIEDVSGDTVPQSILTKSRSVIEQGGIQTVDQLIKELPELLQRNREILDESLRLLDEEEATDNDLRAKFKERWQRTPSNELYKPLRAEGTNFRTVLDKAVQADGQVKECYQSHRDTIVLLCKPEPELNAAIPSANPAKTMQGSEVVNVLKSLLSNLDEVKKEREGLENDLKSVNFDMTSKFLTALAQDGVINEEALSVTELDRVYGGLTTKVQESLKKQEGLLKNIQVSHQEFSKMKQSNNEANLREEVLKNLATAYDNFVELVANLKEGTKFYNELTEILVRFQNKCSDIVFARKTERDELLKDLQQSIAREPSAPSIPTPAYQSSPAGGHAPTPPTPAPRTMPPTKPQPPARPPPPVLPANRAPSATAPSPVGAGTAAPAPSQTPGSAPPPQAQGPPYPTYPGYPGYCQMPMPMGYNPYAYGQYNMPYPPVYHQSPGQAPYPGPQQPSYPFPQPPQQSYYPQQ
# T2: PLEK 120-231 DEP (domain begin residue: 120, domain end residue: 231), P08567
# T2 chain: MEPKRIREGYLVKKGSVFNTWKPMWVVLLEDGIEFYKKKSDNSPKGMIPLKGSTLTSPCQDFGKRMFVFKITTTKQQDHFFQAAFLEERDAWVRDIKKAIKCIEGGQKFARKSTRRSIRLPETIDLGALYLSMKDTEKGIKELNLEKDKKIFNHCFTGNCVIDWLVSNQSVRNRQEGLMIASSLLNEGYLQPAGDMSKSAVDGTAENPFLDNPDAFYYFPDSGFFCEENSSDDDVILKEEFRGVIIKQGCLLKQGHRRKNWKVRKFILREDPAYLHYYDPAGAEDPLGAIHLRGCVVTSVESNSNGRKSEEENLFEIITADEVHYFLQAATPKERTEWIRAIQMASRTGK
# T3: PPARG 233-505 Hormone_recep (domain begin residue: 233, domain end residue: 505), P37231
# T3 chain: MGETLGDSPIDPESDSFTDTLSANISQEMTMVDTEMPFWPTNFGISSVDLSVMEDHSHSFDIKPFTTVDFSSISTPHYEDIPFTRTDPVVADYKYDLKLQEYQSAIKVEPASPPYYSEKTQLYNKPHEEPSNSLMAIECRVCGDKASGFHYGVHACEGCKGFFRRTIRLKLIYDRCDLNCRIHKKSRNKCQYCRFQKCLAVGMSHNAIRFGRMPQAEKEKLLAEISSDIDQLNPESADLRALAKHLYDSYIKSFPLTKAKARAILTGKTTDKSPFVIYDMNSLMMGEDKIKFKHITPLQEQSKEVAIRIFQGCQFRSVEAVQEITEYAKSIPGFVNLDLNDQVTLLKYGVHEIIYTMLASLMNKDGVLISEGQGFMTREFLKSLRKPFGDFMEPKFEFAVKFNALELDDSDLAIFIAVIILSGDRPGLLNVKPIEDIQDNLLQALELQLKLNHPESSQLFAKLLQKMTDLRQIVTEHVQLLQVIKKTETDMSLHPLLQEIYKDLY
# Target: PDCD6 23-191 EF-hand_5+EF-hand_7 (domain begin residue: 23, domain end residue: 191), O75340
# Sequence (O75340 whole entry): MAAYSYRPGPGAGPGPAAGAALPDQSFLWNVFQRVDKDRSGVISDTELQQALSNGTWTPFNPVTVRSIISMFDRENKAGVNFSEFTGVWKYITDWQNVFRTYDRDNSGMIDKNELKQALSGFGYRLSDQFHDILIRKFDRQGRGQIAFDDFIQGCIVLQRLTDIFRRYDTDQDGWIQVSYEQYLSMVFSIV
# Assay: phage ELISA signal ratio (GST-PRM binding over GST background); higher = stronger binding of peptide-phage to the PRM
# How it was run: (§1)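 Five rounds of selection were carried out against human peptide recognition domains fused to the C-terminus of glutathione S-transferase (GST) and expressed in 96-well plates. The M13 phage library presented randomized hexadecapeptides, cysteine-free and glycine-flanked, on the gene-8 major coat protein. For each value, the phage ELISA signal on the GST-domain fusion was divided by the signal on GST alone.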
row,Binder,phage ELISA signal ratio
1,WVEYGWQDWVTKFDQQ,27.1
2,YPYGWQQWVWESEQVQ,27.1
3,LQVEYGWAEWTWIGAD,27.2
4,FQEVTMYGWRPEYLSD,27.7
5,IVALESPYGWQDWVTT,28.1
6,VSYGWAHWTMEQGEDA,28.1
7,EPLNYGWEGWLLDGWS,28.8
8,WADWVFQENEKWDLFV,29.1
9,YPEFAHYGFADWIYAS,30.4
10,EEMQQLGPFYGWQDWV,30.5
11,ASGEHAVGWQDWVWIS,31.1
12,VEQFPYGWADWVHEIV,31.3
13,QTDYAYGFYPFIEQHF,32.3
14,YGWDWEFLEGLQYGKV,32.4
15,AAQYGWQDWVMVPESM,32.8
16,YGWDPFLENISWSWQA,33.4
17,QNGTPMPGWAPWVLEV,34.1
18,DSHYGWAEWVLQGPVA,35.1
19,VPVYGWDPGLWDGHAL,35.1
20,DIPPESYGWAPWVWQV,35.3
21,ADYPFEVWQAWVFEEV,36.3

# Target: T1, PDCD6IP 3-392 BRO1 (domain begin …
# Assay: as above
# How it was run: as §1
row,Binder,phage ELISA signal ratio
1,DVAWHVPWEQYFEQET,16.8
2,FDAYWQDLYMMDLDSF,19.8
3,WEEDFWTGLHFLNNAE,25.5
4,WDYMSEEESIRYLIEW,27.3

# Target: PHF19 190-255 PHD (domain begin residue: 190, domain end residue: 255), Q5T6S3
# Assay: as above
# How it was run: as §1
row,Binder,phage ELISA signal ratio
1,MEAPHWVWPPDGYALR,6.23
2,KLEMYQGTIPYGNYWP,6.64
3,TPGDLIDFSTLTFYYV,7.11

# Target: PIKFYVE 347-450 DEP (domain begin residue: 347, domain end residue: 450), Q9Y2I7
# Sequence (Q9Y2I7 whole entry): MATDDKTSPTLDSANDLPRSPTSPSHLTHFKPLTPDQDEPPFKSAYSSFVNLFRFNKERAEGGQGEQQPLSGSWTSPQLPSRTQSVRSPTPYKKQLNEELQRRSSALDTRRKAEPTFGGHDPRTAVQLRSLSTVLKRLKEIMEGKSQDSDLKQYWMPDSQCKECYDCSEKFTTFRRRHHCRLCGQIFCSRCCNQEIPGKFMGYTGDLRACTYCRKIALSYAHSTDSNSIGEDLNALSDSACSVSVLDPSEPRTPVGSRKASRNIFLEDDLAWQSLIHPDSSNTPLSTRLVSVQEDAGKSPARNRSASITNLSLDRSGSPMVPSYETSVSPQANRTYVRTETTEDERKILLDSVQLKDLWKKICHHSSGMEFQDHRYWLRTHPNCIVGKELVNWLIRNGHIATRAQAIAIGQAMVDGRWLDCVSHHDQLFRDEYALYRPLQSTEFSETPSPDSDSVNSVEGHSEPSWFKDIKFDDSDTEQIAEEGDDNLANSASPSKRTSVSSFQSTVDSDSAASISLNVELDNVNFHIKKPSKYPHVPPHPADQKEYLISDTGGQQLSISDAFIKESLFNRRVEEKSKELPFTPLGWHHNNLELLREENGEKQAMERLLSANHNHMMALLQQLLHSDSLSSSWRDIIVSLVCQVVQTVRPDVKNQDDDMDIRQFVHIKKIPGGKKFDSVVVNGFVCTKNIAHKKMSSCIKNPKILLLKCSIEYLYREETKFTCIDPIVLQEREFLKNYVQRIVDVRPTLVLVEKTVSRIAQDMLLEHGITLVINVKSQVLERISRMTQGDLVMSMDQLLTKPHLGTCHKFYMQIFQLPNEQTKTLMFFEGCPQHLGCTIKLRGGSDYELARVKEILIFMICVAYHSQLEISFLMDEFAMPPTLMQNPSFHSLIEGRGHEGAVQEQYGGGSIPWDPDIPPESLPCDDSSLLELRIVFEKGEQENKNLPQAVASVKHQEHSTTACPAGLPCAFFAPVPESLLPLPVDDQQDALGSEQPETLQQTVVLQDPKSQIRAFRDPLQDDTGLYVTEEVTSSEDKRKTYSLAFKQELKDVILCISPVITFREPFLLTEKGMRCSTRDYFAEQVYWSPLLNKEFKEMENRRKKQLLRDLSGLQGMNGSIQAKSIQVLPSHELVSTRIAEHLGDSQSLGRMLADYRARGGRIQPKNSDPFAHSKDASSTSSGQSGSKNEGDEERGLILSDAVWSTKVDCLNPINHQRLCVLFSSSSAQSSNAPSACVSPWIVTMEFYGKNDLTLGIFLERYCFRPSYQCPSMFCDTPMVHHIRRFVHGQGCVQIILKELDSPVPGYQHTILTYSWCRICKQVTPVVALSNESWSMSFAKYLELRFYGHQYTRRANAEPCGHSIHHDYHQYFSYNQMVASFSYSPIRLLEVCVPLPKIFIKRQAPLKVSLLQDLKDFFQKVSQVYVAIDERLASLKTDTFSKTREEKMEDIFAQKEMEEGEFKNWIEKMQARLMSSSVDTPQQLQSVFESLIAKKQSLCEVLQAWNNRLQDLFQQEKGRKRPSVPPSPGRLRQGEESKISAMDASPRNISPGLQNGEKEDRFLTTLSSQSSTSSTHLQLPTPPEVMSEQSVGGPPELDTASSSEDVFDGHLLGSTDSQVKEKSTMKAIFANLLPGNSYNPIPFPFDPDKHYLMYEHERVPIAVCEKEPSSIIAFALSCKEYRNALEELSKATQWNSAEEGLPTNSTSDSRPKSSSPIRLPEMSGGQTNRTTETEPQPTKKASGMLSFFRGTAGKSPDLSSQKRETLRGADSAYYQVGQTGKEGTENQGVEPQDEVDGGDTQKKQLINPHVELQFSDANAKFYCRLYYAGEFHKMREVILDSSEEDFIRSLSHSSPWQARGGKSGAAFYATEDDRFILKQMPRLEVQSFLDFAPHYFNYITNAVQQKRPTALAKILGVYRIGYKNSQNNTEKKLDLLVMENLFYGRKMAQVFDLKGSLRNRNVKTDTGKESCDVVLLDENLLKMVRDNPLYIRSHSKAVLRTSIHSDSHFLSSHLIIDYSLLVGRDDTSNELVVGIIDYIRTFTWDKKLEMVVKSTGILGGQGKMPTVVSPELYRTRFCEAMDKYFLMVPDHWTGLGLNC
# Assay: as above
# How it was run: as §1
row,Binder,phage ELISA signal ratio
1,YALPYEWMWMTDLIQE,3.03

# Target: T2, PLEK 120-231 DEP (domain begin residue: …
# Assay: as above
# How it was run: as §1
row,Binder,phage ELISA signal ratio
1,RPDIMERLQQLMVWHG,4.13
2,LQTYDWWADVMDHVLN,4.42
3,WFDEGMWEVINQYNSL,21.9
4,FDQLMHEAYTQWQSQQ,31.5

# Target: PLEK2 123-229 DEP (domain begin residue: 123, domain end residue: 229)
# Assay: as above
# How it was run: as §1
row,Binder,phage ELISA signal ratio
1,WNWENVWGLDQTHPLW,3.15
2,YLTWWYDPDHPDWATV,6.35
3,EIEPWWWDPHHENWAM,7.12
4,WNWENVWWLDQTHPLW,10.1
5,EFEMDFWEMWNAWLSQ,14.9
6,PDFWWQQQMADIMQWR,21.4

# Target: PLEK2 238-353 PH (domain begin residue: 238, domain end residue: 353)
# Assay: as above
# How it was run: as §1
row,Binder,phage ELISA signal ratio
1,MSGITDWWENPAYWSW,3.86
2,MHSELNWWEAMQWDSW,4.7
3,WEDWTYWNDHLHLSPE,8.15
4,LNDHWVAWHLMKNEIQ,14.3
5,SIKHWEQFYASQPPQI,16.2
6,MNEHWTEWYWQSQNFV,20.4
7,QNDGMDKAWVFWHEPT,20.8
8,TLTATDWWEEWNWGEN,20.9
9,EDVELLNKHWYDWAQV,25
10,DQVLKWNEHWHEWLQA,26.3
11,GPEMWNLHWQDWYNEV,28.3
12,DFNAHWLEWHAQHVAL,28.5
13,DGKHWADFYSAFPMLA,31.8
14,DINVTSDMNQHWMQWS,33.1
15,DHWDAFYTWQKQNYLD,36.8

# Target: T3, PPARG 233-505 Hormone_recep (domain …
# Assay: as above
# How it was run: as §1
row,Binder,phage ELISA signal ratio
1,AEEHSMSLMSLLLAPS,5.77
2,MNHAQIQSPLLWSLLW,11.6
3,QDLESWWWSEHLSNIM,14.3
